Screening data deposited in PubChem BioAssay by several laboratories.
MEKK2wt PB1 HTS – raises or lowers MEK5 binding to wildtype human MEKK2 PB1 domain | Q9Y2U5 | bead flow cytometry, Alexa488-MEK5 binding to MEKK2 WT; actives lie on both sides | binding response (% of control), % at 10 µM | 290,000 compounds, 1.1% hits | AID 1531; in the data active = binding response below about 67% or above about 130%
MEKK3 PB1 HTS – modulators (inhibitors or enhancers) of MEK5 binding to human MEKK3 PB1 domain; Q99759; bead-based flow cytometry, Alexa488-MEK5 binding to MEKK3; actives lie on both sides; 0 = blocked by unlabeled MEK5, 100 = vehicle; binding response (% of control), % at 10 µM; 290,000 compounds, 1.4% hits; AID 1529;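 active = binding response more than 3 SD above or below the average of its plate-row segment, actives on both sides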;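 note: Alexa488 bead fluorescence after subtracting the streptavidin-only scavenger bead signal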
Target sequence (Q99759 whole entry, looked up, the tested form may be a part): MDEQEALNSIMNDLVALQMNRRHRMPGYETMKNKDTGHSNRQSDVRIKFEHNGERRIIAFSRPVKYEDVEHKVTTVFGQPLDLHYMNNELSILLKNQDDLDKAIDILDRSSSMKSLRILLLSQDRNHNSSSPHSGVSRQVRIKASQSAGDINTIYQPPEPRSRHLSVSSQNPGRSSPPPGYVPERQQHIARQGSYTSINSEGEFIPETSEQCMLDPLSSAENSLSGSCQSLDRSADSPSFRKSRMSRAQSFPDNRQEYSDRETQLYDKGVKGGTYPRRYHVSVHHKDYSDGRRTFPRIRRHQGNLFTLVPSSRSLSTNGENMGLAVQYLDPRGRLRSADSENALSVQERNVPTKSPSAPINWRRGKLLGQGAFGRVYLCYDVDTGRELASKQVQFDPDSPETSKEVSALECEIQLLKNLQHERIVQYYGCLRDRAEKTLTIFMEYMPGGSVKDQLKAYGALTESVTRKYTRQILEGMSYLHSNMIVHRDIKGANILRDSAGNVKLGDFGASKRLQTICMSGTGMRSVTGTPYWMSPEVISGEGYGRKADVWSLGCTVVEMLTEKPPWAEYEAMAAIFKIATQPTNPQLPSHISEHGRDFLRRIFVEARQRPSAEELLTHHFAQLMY
ABCB6 inh MLPCN – blocks the human ABCB6 transporter | Q9NP58 | K562-ABCB6 porphyrin accumulation, flow cytometry, 1 h; hits give low values | fluorescence ratio to DMSO, % at 10 µM | 360,000 compounds, 0.19% hits | AID 602162;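 active = fluorescence ratio to DMSO below 75%, the collection mean minus 3 SD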;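 note: signal is porphyrin accumulated inside mitochondria; 100% equals median channel fluorescence of DMSO control wells; lower ratio means ABCB6 inhibition with less porphyrin fluorescence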
MEKK2mut PB1 HTS – signal of MEK5 binding to mutant human MEKK2 PB1 domain; bead flow cytometry, Alexa488-MEK5 binding to MEKK2 mutant; percent response, % at 10 µM; 290,000 compounds, 0.35% hits; in the data active = percent response above about 24%, passing the limit was not always enough
CRFR2-BP ag – CRF-BP/CRF-R2 complex agonism | HEK293 CRF-R2/CRF-BP, calcium dye fluorescence (FLIPR); percent of saturating CRF peptide response | activation, % at 13.2 µM | 350,000 compounds, 0.46% hits | AID 588473;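 active = activation of at least 50%, plus an integration ratio under a set limit after plate pattern correction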;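 note: plate controls were neutral control wells without compound for no effect and CRF at EC100 for full effect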
CRFBP-R2 block – antagonists of CRF-binding protein/CRF-R2 receptor complex. inhibition, % at 11.8 µM. 350,000 compounds, 0.59% hits. AID 588475. HEK293 CRF-R2/CRF-BP, CRF-induced calcium fluorescence;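 active = inhibition of the ligand-induced calcium signal above about 50% at the single tested concentration, limit read from the data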
* = called active by the depositor; / = no result shown. A selection: hits, their analogues and other compounds. The true share with any hit is near 2.9%.

SMILES	MEKK2wt PB1 HTS	MEKK3 PB1 HTS	ABCB6 inh MLPCN	MEKK2mut PB1 HTS	CRFR2-BP ag	CRFBP-R2 block
CCN1C(=O)[C@@H]2[C@@H]3CN(S(=O)(=O)c4ccc(C)cc4)[C@@H](c4ccccc4Cl)[C@@H]3C(=O)C[C@@H]2C1=O	/	/	104.0	/	/	/
COc1cc(/C=C(\C#N)c2nc3ccc(C)cc3[nH]2)c([N+](=O)[O-])cc1OC	104.0	104.0	105.0	3.0	24.4	-70.0
O=C(CSc1cc(Cl)ccc1Cl)NCCCn1ccnc1	125.0	105.0	94.0	26.0*	0.0	4.0
Cc1nnsc1-c1onc(C)c1C(=O)O/N=C/c1ccc(Cl)cc1	97.0	95.0	97.0	-10.0	-0.3	124.7*
CN(Cc1ccsc1)C(=O)Cn1cc(Br)ccc1=O	105.0	101.0	83.0	1.0	0.3	1.5
COCc1cc(N2CCOCC2)nc(-c2ccccc2)n1	95.0	101.0	101.0	-2.0	-1.1	-1.2
CCOc1ccc(N/C(N)=N/c2nc(C)cc(C)n2)cc1	104.0	100.0	102.0	0.0	140.9*	-69.1
S=C(Nc1ccc(Cl)cc1)c1nc2ccccc2[nH]1	110.0	128.0*	89.0	0.0	0.4	6.5
O=C(NNC(=S)NC(=O)c1cccc([N+](=O)[O-])c1)c1ccc(Br)cc1	103.0	101.0	93.0	14.0	122.0*	-69.5
O=C1C2=C(SCCS2)C(=O)N1CCCO	/	/	103.0	/	59.2*	33.9
CC(=O)Nc1ccc(S(=O)(=O)N2CCN(c3ccccn3)CC2)cc1	98.0	90.0	101.0	-3.0	-0.3	-13.8
O=C1c2ccccc2C(=O)N1OCCCN1C(=O)c2ccccc2S1(=O)=O	/	/	31.0*	/	-0.8	20.4
O=C(Nc1cc(C(F)(F)F)ccc1Cl)c1cccnc1	106.0	108.0	96.0	1.0	105.9*	-63.6
CCOc1cc(/C=C2/SC(=S)NC2=O)ccc1OC(=O)c1ccco1	95.0	108.0	97.0	-6.0	-2.8	68.9*
CS(=O)(=O)Oc1ccc(Br)c2cccnc12	96.0	91.0	92.0	3.0	-1.7	62.3*
CC(NC(=O)CSc1ncccc1C(=O)O)C1CC2CCC1C2 (stereo not drawn)	94.0	87.0	93.0	-13.0	-0.9	17.2
Cc1ccc(C(C)C)c(OCc2nn(CC(=O)c3ccc(Cl)cc3)c3[n+]2CCCCC3)c1	192.0*	91.0	98.0	18.0	30.1	-21.6
C[C@H](O)Cc1cn(-c2cc3cc(C#Cc4ccsc4)ccc3oc2=O)nn1	/	/	93.0	/	0.5	5.8
COc1cccc2c1C(=O)c1c(O)c3c(c(O)c1C2=O)CC(O)(C(C)=O)CC3OC1CC(O)C(O)C(C)O1 (stereo not drawn)	/	/	367.0	/	96.3*	-103.3
CN1/C(=C\C(=S)NC(=O)c2ccccc2Cl)C(C)(C)c2ccccc21	1.0*	86.0	588.0	0.0	3.0	1.7
O=C(c1cccs1)N(Cc1ccco1)c1nc(-c2ccc(F)cc2)cs1	93.0	83.0	141.0	2.0	10.6	-12.7
CC(=O)NNC(=O)c1sc(=S)n(C)c1C	-5.0*	95.0	95.0	1.0	0.1	5.5
COc1cccc(/C=N/Nc2nc(-c3cccnc3)nc3ccccc23)c1	96.0	90.0	89.0	-6.0	1.2	0.1
Cc1cccc(C)c1OCC(=O)Nc1oc(-c2ccccc2)c(-c2ccccc2)c1C#N	109.0	109.0	101.0	8.0	0.0	106.8*
COc1cc(CNCCCN2CCOCC2)ccc1OCC(=O)Nc1cccc(C(F)(F)F)c1	119.0	104.0	103.0	8.0	1.6	-2.4
SMILES	MEKK2wt PB1 HTS	MEKK3 PB1 HTS	ABCB6 inh MLPCN	MEKK2mut PB1 HTS	CRFR2-BP ag	CRFBP-R2 block
CCOC(=O)c1c(CSC(=N)N)n(-c2ccc(Br)cc2)c2cc(Br)c(OC(C)=O)cc12	143.0*	103.0	98.0	17.0	0.8	-31.8
COC(=O)CSc1nn(-c2ccc(F)cc2)c(=S)s1	104.0	106.0	96.0	0.0	-9.9	51.2*
COC(=O)c1ccccc1NC(=S)NC(=O)COc1ccccc1	101.0	103.0	108.0	-4.0	-3.7	-8.3
O=C(CCC1CCCC1)Nc1cc(C(F)(F)F)ccc1N1CCOCC1	/	/	100.0	/	-0.2	-15.1
Cc1cc(/C=C2\SC(=S)N(Cc3ccco3)C2=O)c(C)n1-c1cccnc1	/	/	493.0	/	54.8*	-35.8
NC(=S)NNC(=O)C12CC3CC(CC(C3)C1)C2	90.0	92.0	94.0	-6.0	125.1*	-26.2
Cc1ccc(S(=O)(=O)Nc2ccc(NC(=O)c3c(F)c(F)c(F)c(F)c3F)cc2)cc1	98.0	104.0	97.0	-4.0	57.7*	-79.5
Nc1nc(NCCCN2CCOCC2)nc(Nc2cccc(Cl)c2)c1[N+](=O)[O-]	107.0	75.0	100.0	-8.0	-2.8	-36.2
O=C(Nc1ccc(F)cc1)N1CCC(c2nc3c(nnn3Cc3cccc(Cl)c3)c(=O)[nH]2)CC1	94.0	94.0	103.0	0.0	-0.8	12.0
COc1ccc(/C=C2/CC/C(=C\c3ccc(OC)c(OC)c3OC)C2=O)c(OC)c1OC	94.0	101.0	100.0	1.0	52.2*	-87.6
Cc1ccc(Cl)cc1N1CCN(C(=O)Cc2c(C(=O)O)[nH]c3ccc(Cl)cc23)CC1	107.0	106.0	95.0	5.0	5.7	62.0*
Cc1ccc(NCCCn2ccc(NC(=O)OCc3ccccc3)nc2=O)cc1C	/	/	96.0	/	1.3	0.5
COc1ccccc1N1CCN(C(=O)CSc2nc(C)c(C)c(=O)[nH]2)CC1	96.0	96.0	93.0	-11.0	3.9	-4.8
COc1ccc2[nH]cc(CCNC(=S)NC3CCCC3)c2c1	83.0	79.0	97.0	-6.0	-1.0	51.0*
CSCSC1=C(C#N)C(c2ccccc2Cl)C(C(C)=O)=C(C)N1 (stereo not drawn)	80.0	76.0	99.0	-16.0	1.5	55.1*
O=C(Nc1c(Cl)ccc2nsnc12)c1ccc([N+](=O)[O-])o1	98.0	101.0	94.0	-5.0	0.9	1.5
CN1/C(=C\C=C(C#N)C#N)C(C)(C)c2ccccc21	106.0	118.0	105.0	-1.0	84.1*	-81.3
COCCn1nnnc1C(c1ccccc1)N1CCN(C)CC1 (stereo not drawn)	108.0	103.0	97.0	15.0	-1.1	21.9
O=c1cc(-c2ccccc2)nc2c(-c3ccccc3)c(C(F)(F)F)[nH]n12	93.0	93.0	99.0	-10.0	-1.3	53.5*
CCC(C)c1ccccc1N=Cc1ccc2c(c1)OCO2 (stereo not drawn)	95.0	101.0	94.0	-3.0	-1.5	7.6
CCN(C[C@H]1N[C@@](Cc2ccccc2)(C(=O)OC)[C@H]2C(=O)N(Cc3ccccc3)C(=O)[C@@H]12)C(=O)C1CCCCC1	/	/	102.0	/	109.8*	-119.4
